From PubChem BioAssay AID1159580 (chemical genetic matrix, 2015)
About 2,000 (36%) of roughly 5,500 compounds were called active. Inconclusive results (about 18%) are left out. Cut-off read from the data, not from the text of the source: active = normalized growth mostly below about 0.91 (no sharp cut-off); inconclusive = no clear call, values can overlap the other calls; inactive = mostly above about 0.92. The list shows a part of the results.

Assay: chemical genetic growth profiling, strain panel (AID 1159580);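 note: tested at 20 µM; growth read once vehicle control cultures reached saturation at 30 °C; 1 = growth at the plate median or of vehicle wells; lower values mean less growth of the strain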
Conditions: S. cerevisiae deletion strains, growth OD

Measured: normalized growth

NC1CCN(O)C1=O (stereo not given)
inactive: locus YAL013W, strain DEP1, stronger effect = lower value 1.02 | locus YAL040C, strain CLN3, stronger effect = lower value 1.02 | locus YCL061C, strain MRC1 (second series), stronger effect = lower value 1.02 | locus YDR363W, strain ESC2, stronger effect = lower value 0.986 | locus YER002W, strain NOP16, stronger effect = lower value 1.01 | locus YGR078C, strain PAC10, stronger effect = lower value 1.02 | locus YNL175C, strain NOP13, stronger effect = lower value 1.01 | locus YNL197C, strain WHI3, stronger effect = lower value 0.997 | locus YNL224C, strain SQS1, stronger effect = lower value 1.02 | locus YOR083W, strain WHI5 (second series), stronger effect = lower value 0.985
